From PubChem BioAssay (NCATS)
Inconclusive results are not listed. The source made the active and inactive calls. Calls come from the whole dose curve; as a rule, active = well fitted curve in the direction sought with a large enough effect; inconclusive = small, poorly fitted or top-dose-only effect, or another doubt; inactive = no such curve, though single readings can be large; an effect the other way counts as inactive or inconclusive. Starred links: 1 amine or outer side, 2 acyl side, 3 side chain; linkers in the order of their positions; H or OH if unused. Positions of bridges follow the written chain, without caps; N, C: chain ends. Non-standard residues stand in square brackets, D forms with d. Residues, ends and D or L forms follow the SMILES beside them. Chains are numbered I, II in the order given. *: point of attachment. Actinocin(9to1) = Cc1c2oc3c(C)ccc(C(=O)[*:1])c3nc-2c(C(=O)[*:2])c(N)c1=O; NMeV = CN[CH](C(=O)O)C(C)C; Nva = CCC[C@H](N)C(=O)O; Cbz = O=C(OCc1ccccc1)*; Sar = CNCC(=O)O

Legend:
[1] = system: MCC-13; test: qHTS assay to identify novel small-molecules to repurpose for Merkel cell carcinoma treatment (AID 1296009); details: MCC and control cell lines, CellTiter-Glo viability, 72 h; series mostly up to 46 µM; note: nearly all actives have a fitted effect of over 60% in size
Summary of the method: (§1)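 qHTS format: cells treated with library compounds in DMSO across 8 (NPC) or 11 (MIPE) concentrations. Readout after 72 hr at 37 degree celsius was CellTiter-Glo luminescence.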

[2] = system: MCC-26; test: as above; details: MCC and control cell lines, CellTiter-Glo viability, 72 h; series mostly up to 46 µM
Summary of the method: as §1

[3] = system: MKL-1; test: as above; details: MCC and control cell lines, CellTiter-Glo viability, 72 h; series mostly up to 46 µM
Summary of the method: as §1

[4] = system: MKL-2; test: as above; details: MCC and control cell lines, CellTiter-Glo viability, 72 h; series mostly up to 46 µM
Summary of the method: as §1

[5] = system: UISO; test: as above; details: MCC and control cell lines, CellTiter-Glo viability, 72 h; series mostly up to 46 µM
Summary of the method: as §1

[6] = system: WaGa; test: as above; details: MCC and control cell lines, CellTiter-Glo viability, 72 h; series mostly up to 46 µM
Summary of the method: as §1

[7] = system: C33A; test: Primary qHTS to identify gynecologic anti-cancer compounds using libraries of approved drugs and bioactive compounds (AID 1345084); details: Gynecologic cancer cell panel viability, ATPlite luminescence, 48 h; series mostly up to 57.5 µM; note: nearly all actives have a fitted effect of over 55% in size
Summary of the method: (§2)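 Cells, 1,000 per well, were allowed to settle for 16 h at 37 C before compound addition. Five concentrations were tested for 48 h, and viability was read by ATPlite luminescence after 15 min at room temperature.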

[8] = system: CASKI; test: as above; details: Gynecologic cancer cell panel viability, ATPlite luminescence, 48 h; series mostly up to 57.5 µM
Summary of the method: as §2

[9] = system: Es-2; test: as above; details: Gynecologic cancer cell panel viability, ATPlite luminescence, 48 h; series mostly up to 57.5 µM
Summary of the method: as §2

[10] = system: HeLa; test: as above; details: Gynecologic cancer cell panel viability, ATPlite luminescence, 48 h; series mostly up to 57.5 µM
Summary of the method: as §2

[11] = system: Hek293T; test: as above; details: Gynecologic cancer cell panel viability, ATPlite luminescence, 48 h, control line for the selectivity index; series mostly up to 57.5 µM
Summary of the method: as §2

[12] = system: JEG-3; test: as above; details: Gynecologic cancer cell panel viability, ATPlite luminescence, 48 h; series mostly up to 57.5 µM
Summary of the method: as §2

[13] = system: OV90; test: as above; details: Gynecologic cancer cell panel viability, ATPlite luminescence, 48 h; series mostly up to 57.5 µM
Summary of the method: as §2

[14] = system: PA-1; test: as above; details: Gynecologic cancer cell panel viability, ATPlite luminescence, 48 h; series mostly up to 57.5 µM
Summary of the method: as §2

[15] = system: SKOV3; test: as above; details: Gynecologic cancer cell panel viability, ATPlite luminescence, 48 h; series mostly up to 57.5 µM
Summary of the method: as §2

[16] = system: Tov-21-G; test: as above; details: Gynecologic cancer cell panel viability, ATPlite luminescence, 48 h; series mostly up to 57.5 µM
Summary of the method: as §2

[17] = system: Tov112D; test: as above; details: Gynecologic cancer cell panel viability, ATPlite luminescence, 48 h; series mostly up to 57.5 µM
Summary of the method: as §2

[18] = system: NIH3T3; test: qHTS assay to identify novel small-molecules to repurpose for Merkel cell carcinoma treatment (AID 1296009); details: MCC and control cell lines, CellTiter-Glo viability, 72 h; at 44.8 µM (top of the series) unless noted; note: nearly all actives have a fitted effect of over 60% in size
Summary of the method: as §1

Measured: Potency
Potency is the fitted concentration of half-maximal effect.

COc1cc([C@@H]2c3cc4c(cc3[C@@H](O[C@@H]3O[C@@H]5CO[C@@H](c6cccs6)O[C@@H]5[C@H](O)[C@@H]3O)[C@H]3COC(=O)[C@H]23)OCO4)cc(OC)c1O
active: [1] 1660 nM | [2] 2350 nM | [3] 235 nM | [4] 118 nM | [5] 1870 nM

c1ccc(CNc2nc(NCc3ccccc3)c3ccccc3n2)cc1
active: [4] 18700 nM
inactive: [1] | [2] | [3] | [5] | [6]

CON=C(C(=O)N[C@@H]1C(=O)N2C(C(=O)O)=C(Cn3ccc(=N)n3CCO)CS[C@H]12)c1csc(N)n1
inactive: [1] | [2] | [3] | [4] | [5] | [6]

N#CNC(=NCCCCCCOc1ccc(Cl)cc1)Nc1ccncc1
inactive: [4]
active: [1] 37.2 nM | [2] 14.8 nM | [3] 1.2 nM | [5] 5.9 nM | [6] 3.3 nM

C[C@@H](Oc1ccc2[nH]nc(C=Cc3cnn(CCO)c3)c2c1)c1c(Cl)cncc1Cl
active: [1] 26400 nM | [2] 16600 nM | [3] 7430 nM | [5] 20900 nM
inactive: [4]

CC[C@H](CC[C@@H](C)[C@H]1CC[C@H]2[C@@H]3CC=C4C[C@@H](O)CC[C@]4(C)[C@@H]3CC[C@]12C)C(C)C
inactive: [1] | [2] | [3] | [4] | [5] | [6]

COc1ccnc2[nH]cc(C(=O)C(=O)N3CCN(C(=O)c4ccccc4)C[C@@H]3C)c12
inactive: [1] | [2] | [3] | [4] | [5] | [6]

CC(C)C[C@@H](C=O)NC(=O)[C@H](CC(C)C)NC(=O)[C@H](CC(C)C)NC(=O)OCc1ccccc1 (Cbz-Leu-Leu-Leu-aldehyde)
active: [1] 2640 nM | [2] 2350 nM | [3] 935 nM | [4] 743 nM | [5] 1180 nM | [6] 935 nM

C=C1CCC2[C@](C)(CO)C(O)CC[C@]2(C)C1CC=C1C(=O)OCC1O (stereo not given in full)
inactive: [1] | [2] | [3] | [4] | [5] | [6]

CC(C(C)N1CC(=O)NC(=O)C1)N1CC(=O)NC(=O)C1 (stereo not given)
inactive: [1] | [2] | [3] | [4] | [5] | [6]

O=C1NC(=O)C(=Cc2ccc3nccc(-c4ccncc4)c3c2)S1
active: [1] 1870 nM | [2] 2960 nM | [3] 1480 nM | [4] 469 nM | [5] 743 nM | [6] 833 nM

N#CC(=C(O)c1ccc(Cl)cc1Cl)c1nc2cc(Cl)ccc2c(=O)[nH]1
inactive: [1] | [2] | [3] | [4] | [5] | [6]

O=C(O)C=Cc1ccc(Cn2ccnc2)cc1
inactive: [1] | [2] | [3] | [4] | [5] | [6]

C[C@H](NC(=O)[C@@H](O)c1cc(F)cc(F)c1)C(=O)N[C@@H]1C(=O)N(C)c2ccccc2-c2ccccc21
inactive: [1] | [2] | [3] | [4] | [5] | [6]

C[C@H]1O[C@H](O[C@H]2[C@H](O)[C@@H](O)[C@@H](O[C@H]3[C@H](O)[C@@H](O)C(O)O[C@H]3CO)O[C@H]2CO)[C@H](O)[C@@H](O)[C@H]1N[C@H]1C=C(CO)[C@@H](O)[C@H](O)[C@@H]1O (stereo not given in full)
inactive: [1] | [2] | [3] | [4] | [5] | [6]

C=C[C@@H]1CN2CCC1C[C@H]2[C@H](O)c1ccnc2ccc(OC)cc12 (stereo not given in full)
inactive: [1] | [2] | [3] | [4] | [5] | [6]

CCN(CC)CCNC(=O)c1c(C)[nH]c(C=C2C(=O)Nc3ccc(F)cc32)c1C
active: [1] 42900 nM | [2] 38200 nM | [3] 12100 nM | [4] 15200 nM | [5] 6050 nM | [6] 13600 nM

O=c1ccn([C@@H]2O[C@H](CO)[C@H](O)[C@@H]2F)c(=O)[nH]1
inactive: [1] | [2] | [3] | [4] | [5] | [6]

CCOC(=O)[C@H](CCc1ccccc1)N[C@@H](C)C(=O)N1[C@@H](C(=O)O)C[C@H]2CCC[C@@H]21
active: [4] 14800 nM
inactive: [1] | [2] | [3] | [5]

Cc1c2oc3c(C)ccc(C(=O)NC4C(=O)NC(C(C)C)C(=O)N5CCCC5C(=O)N(C)CC(=O)N(C)C(C(C)C)C(=O)OC4C)c3nc-2c(C(=O)NC2C(=O)NC(C(C)C)C(=O)N3CCCC3C(=O)N(C)CC(=O)N(C)C(C(C)C)C(=O)OC2C)c(N)c1=O (stereo not given) (I: TVP[Sar][NMeV] / II: TVP[Sar][NMeV]; ester I:1-I:C, II:1-II:C; linker I:N-II:N via Actinocin(9to1); configuration not given here)
inactive: [1] | [2] | [3] | [4] | [5] | [6]

COc1cccc2c1C(=O)c1c(O)c3c(c(O)c1C2=O)C[C@@](O)(C(C)=O)C[C@H]3O[C@H]1C[C@H](N)[C@H](O)[C@H](C)O1
active: [1] 590 nM | [2] 372 nM | [3] 33.2 nM | [4] 23.5 nM | [5] 46.9 nM

CCC[C@@H](C=O)NC(=O)[C@H](CC(C)C)NC(=O)[C@H](CC(C)C)NC(=O)OCc1ccccc1 (Cbz-Leu-Leu-[Nva]-aldehyde)
active: [1] 3320 nM | [2] 3320 nM | [3] 1320 nM | [4] 833 nM | [5] 2640 nM | [6] 833 nM

C[C@@H]1CC[C@@]2(OC1)OC1CC3C4CC=C5CC(O)CCC5(C)C4CCC3(C)C1[C@@H]2C (stereo not given in full)
inactive: [1] | [2] | [3] | [4] | [5] | [6]

CC(=O)OCC(=O)[C@@]12N=C(C)O[C@H]1C[C@H]1[C@@H]3CCC4=CC(=O)C=C[C@]4(C)[C@@H]3[C@@H](O)C[C@@]12C
inactive: [1] | [2] | [3] | [4] | [5] | [6]

COc1ccc(Nc2nccc(NCCO)n2)cc1
inactive: [1] | [2] | [3] | [4] | [5] | [6]

CN[C@H]1[C@@H](O)[C@@H]2O[C@@H]3O[C@H](C)CC(=O)[C@]3(O)O[C@@H]2[C@@H](NC)[C@H]1O
active: [3] 166 nM | [4] 2960 nM | [5] 3720 nM | [6] 296 nM
inactive: [1] | [2]

OCC(O)C(O)C(O)CO (stereo not given)
inactive: [1] | [2] | [3] | [4] | [5] | [6]

CC(C)OC(=O)[C@H](C)N[P@](=O)(OC[C@H]1O[C@@H](n2ccc(=O)[nH]c2=O)[C@](C)(F)[C@H]1O)Oc1ccccc1
inactive: [1] | [2] | [3] | [4] | [5] | [6]

COc1cc(C(C)C)c(Oc2cnc(NC(CO)CO)nc2N)cc1I
inactive: [1] | [2] | [3] | [4] | [5] | [6]

CC(C)(O)Cn1c(NC(=O)c2ccc(-c3cn[nH]c3)s2)nc2cc(CN3CCOCC3)ccc21
active: [1] 2960 nM | [2] 4690 nM | [3] 1180 nM | [4] 14800 nM | [5] 1870 nM

O=C(C=CC#Cc1cccc(NS(=O)(=O)c2ccccc2)c1)NO
active: [1] 14800 nM | [2] 18700 nM | [3] 3720 nM | [4] 1320 nM | [5] 16600 nM | [6] 1180 nM

C#C[C@]1(O)CC[C@@H]2[C@@H]3CCC4=CC(=O)CC[C@@H]4[C@H]3CC[C@@]21CC
inactive: [1] | [2] | [3] | [4] | [5] | [6]

COC1=C(OC)C(=O)C(CC=C(C)CCC=C(C)CCC=C(C)CCC=C(C)CCC=C(C)CCC=C(C)CCC=C(C)CCC=C(C)CCC=C(C)CCC=C(C)C)=C(C)C1=O
inactive: [1] | [2] | [3] | [4] | [5] | [6]

CN(C)CC[C@H](c1ccc(Cl)cc1)c1ccccn1
inactive: [1] | [2] | [3] | [4] | [5] | [6]

COc1cc2c(cc1OC)[C@@H]1C(=O)c3ccc4c(c3O[C@@H]1CO2)C=CC(C)(C)O4
active: [3] 1870 nM | [4] 935 nM | [6] 662 nM
inactive: [1] | [2]

CCOc1cc2ncc(C#N)c(Nc3ccc(OCc4ccccn4)c(Cl)c3)c2cc1NC(=O)C=CCN(C)C
inactive: [1] | [2] | [3] | [6]

O=C1CSC(=O)N1C(CCc1ccncc1)COc1ccc(-c2cccc([N+](=O)[O-])c2)cc1 (stereo not given)
active: [4] 18700 nM | [5] 13200 nM | [6] 16600 nM
inactive: [1] | [2]

CC(O)(C#Cc1ccc2c(c1)N(c1nc(N)ncc1Cl)CC2)c1nccs1 (stereo not given)
not listed: [18]
inactive: all other assays above

CCn1c(=O)c2c(nc(C=Cc3ccc(OC)c(OC)c3)n2C)n(CC)c1=O
not listed: [4]
inactive: all other assays above

Nc1ccc(C(=O)Nc2cccc(-c3nc(N4CCOCC4)c4oc5ncccc5c4n3)c2)cn1
inactive: [1] | [2] | [3] | [4] | [5]
active: [8] 14100 nM | [14] 3160 nM | [15] 15800 nM
